Results on four compounds are retold here after PubChem BioAssay (NCATS).

Test [1] concerns the target N-terminal Xaa-Pro-Lys N-methyltransferase 1 (Homo sapiens) (UniProt Q9BV86). Kind of test: Confirmatory qHTS for Inhibitors of N-terminal methyltransferase 1 (NTMT1): MTaseGlo Assay (AID 1645874).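 Note: luminescence from SAH made as NTMT1 methylates SPKRIA peptide using SAM; series mostly up to about 100 µM; nearly all actives have a fitted effect of over 65% in size.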 The method, boiled down: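 Inhibition was derived from luminescence after SAH-to-ATP conversion, scaled between no-enzyme and DMSO wells, then fitted by 4-parameter Hill. Conditions: 125 nM NTMT1, 100 uM SAM, 1 uM SPKRIA, 30 min RT.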
(In qHTS, concentration-response curves come from the screen itself.)

The nature of test [2]: Validation of Assay for Modulators of Lamin A Splicing (AID 1459; active = well fitted curve in the direction sought with a large enough effect in the signal ratio; the % refers to the signal ratio;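 note: cells exposed to compound for two days before reading; 0% is about no effect; ratio rise marks activators and ratio drop marks inhibitors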). The method, boiled down:
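Splicing correction is reported by an EGFP-containing lamin A minigene in stably transfected S3 HeLa cells, while DsRed2 controls for viability and nonspecific signal. Cells are exposed to compounds for 48 hrs before the GFP over RFP ratio is taken.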

The target in test [3] is DNA repair nuclease/redox regulator APEX1 (Homo sapiens) (UniProt P27695). Kind of test: qHTS Validation Assay for Inhibitors of the Human Apurinic/apyrimidinic Endonuclease 1 (APE1) (AID 1705; note: potency is the fitted concentration of half-maximal effect). The method, boiled down:
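Endonuclease activity of human APE1 is followed as dequenching when the enzyme incises a tetrahydrofuran abasic site in a short duplex labelled 5'-TAMRA/3'-BHQ-2 (50 nM final), after 15 min enzyme–compound preincubation at room temperature.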

Test [4] is described as follows: Counterscreen for APE1 Inhibitors: Fluorescent Dye Displacement Validation Assay (AID 1707). Note: potency is the fitted concentration of half-maximal effect. The method, boiled down:
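Reaction mixture of 250 nM Thiazole Orange and 50 nM double-stranded abasic-site DNA was dispensed, compounds were pin-transferred, and fluorescence was read at endpoint (480 nm ex, 540 nm em). Reduced fluorescence indicated dye displacement by DNA binding.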
(A counterscreen serves to expose hits that act by an unwanted route or on another target.)

Test [5] concerns the target Endonuclease 4 (Escherichia coli (strain K12)) (UniProt P0A6C1). Kind of test: Counterscreen for APE1 Inhibitors: qHTS Validation Assay for Inhibitors of Endonuclease IV (AID 1708). Note: potency is the fitted concentration of half-maximal effect. The method, boiled down:
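Measured as reaction progress, the fluorescence gain between first and third kinetic reads after adding 50 nM TAMRA/BHQ-2 THF duplex to 2 nM enzyme preincubated 15 min with compound; 2 mM MgCl2, pH 7.5.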

Test [6] can be described thus: qHTS for differential inhibitors of proliferation of Plasmodium falciparum line 7G8 (AID 1815).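 Note: parasite growth measured after three days of incubation; plate controls were vehicle wells for no effect and reference inhibitor wells for full effect.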
Test [7] is described as follows: qHTS for differential inhibitors of proliferation of Plasmodium falciparum line D10 (AID 1877).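 Note: parasites grown with compound for 72 h before DNA staining; plate controls were vehicle wells for no effect and reference inhibitor wells for full effect.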
Test [8] in a line: qHTS for differential inhibitors of proliferation of Plasmodium falciparum line HB3 (AID 1886).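 Note: parasites grown with compound for 72 h before SYBR Green readout; plate controls were vehicle for no effect and reference inhibitor for full effect.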 Particulars: Potency: Plasmodium falciparum HB3 proliferation inhibition.
The target of test [9] is Ferritin light chain (Equus caballus) (UniProt P02791). Kind of test: qHTS Validation Assay for Identification of Novel General Anesthetics (AID 2323). Note: series mostly up to about 77 µM; % is set by controls: 0 for no effect and ±100 for the full control effect. Put shortly: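 Apoferritin from horse spleen (10 uM) was mixed with 1-aminoanthracene at 50% saturation in PBS, then compounds were added. After 10 min at room temperature, fluorescence was read (ex 380 nm, em 535 nm) and normalized to free-probe and complex controls.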

The target in test [10] is ATP-dependent DNA helicase Q1 (Homo sapiens) (UniProt P46063). Kind of test: qHTS Validation Assay for Inhibitors of RecQ-Like Dna Helicase 1 (RECQ1) (AID 2353).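 Note: plate controls were DMSO vehicle for no effect and enzyme-free control for full effect.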 Put shortly:
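RECQ1T1 50 nM; forked duplex (20 bp + 30-nt ss tails) 200 nM, ATP 2 mM final; pH 8.0, 2 mM MgCl2, 2.5 ug/ml poly(dI-dC); 15 min compound preincubation; discontinuous kinetic read over 2 h at RT.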

Test [11] in a line: Validation screen for small molecules that induce DNA re-replication in MCF 10A normal breast cells (AID 463097). Note: 0% is about no effect; nearly all actives have a fitted effect of over 60% in size. Put shortly: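 DNA re-replication was detected as a rise in nuclei with elevated Hoechst fluorescence after a 48 hr compound exposure of MCF 10A cells at 37 C.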
The nature of test [12]: Quantitative high throughput screen for delayed death inhibitors of the malarial parasite plastid, 96 hour incubation (AID 488745).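 Note: luciferase-expressing P. falciparum in erythrocytes at 2% hematocrit and 0.1% parasitemia; series mostly up to about 29 µM; % is set by controls: 0 for no effect and ±100 for the full control effect; nearly all actives have a fitted effect of over 70% in size.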 The method, boiled down:
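Luciferase-expressing P. falciparum, infected RBCs 2% Hct/0.1% parasitemia (final); 96 h cpd exposure, 37 C, 5% CO2; RPMI 1640 + 0.5% Albumax, bicarbonate, gentamycin. Readout: luminescence loss = growth inhibition.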

For test [13], the target named is M-phase phosphoprotein 8 (Homo sapiens) (UniProt Q99549). Kind of test: qHTS Validation Assay for Inhibitors for MPP8 Chromodomain Interactions with Methylated Histone Tails (AID 488949). Note: potency is the fitted concentration of half-maximal effect; nearly all actives have a fitted effect of over 55% in size. Put shortly: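 Disruption of the preformed MPP8–trimethyl-H3K9 peptide complex (both 50 nM, 30 min, RT) is measured after 30 min compound exposure, using AlphaScreen proximity beads; aurintricarboxylic acid titration serves as plate control.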

The target in test [14] is Thyrotropin receptor (Homo sapiens) (UniProt P16473). Kind of test: qHTS Assay for Antagonists of the Thyroid Stimulating Hormone Receptor (AID 488980). Note: series mostly up to about 58 µM; 0% is about no effect. Put shortly:
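Cells expressing human TSHR (HEK293) are dispensed in HBSS/HEPES containing 70 uM RO 20-1724, compound is added, then TSH at EC80 (4 nM final). Antibody in lysis buffer follows, 30 minutes at room temperature before HTRF detection.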

The target of test [15] is Thyrotropin-releasing hormone receptor (Homo sapiens) (UniProt P34981). Kind of test: qHTS for Small Molecule Agonists and Allosteric Enhancers of Human TRH Receptor: Validation Screen for Agonists (AID 493127;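 active = calcium activation more than 3 SD above the typical response in the agonist read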;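 note: intracellular calcium rise by fluo-8 fluorescence before TRH EC20 addition; 0% is about no effect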). To be noted: TRH receptor agonist cell assay; at 2 µM; active compounds read high. Put shortly: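 Read-out: intracellular calcium release measured kinetically by FDSS (fluo-8, ex 480/em 530 nm), 1 reading/s after a 10-cycle baseline. TRHR cells, 2000/well, cultured 18 h at 33.5C, dye-loaded at room temp. Compound-evoked positive calcium signal flags agonists.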

The target of test [16] is Galactokinase (Homo sapiens) (UniProt P51570). Kind of test: qHTS Validation Assay for Inhibitors of Human Galactokinase (GALK) (AID 493189). Note: 0% is about no effect. Put shortly: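 Compounds were pin-transferred into ATP buffer, then GALK-galactose mix was added (final 5 nM enzyme, 100 uM galactose, 35 uM ATP). After 1 h at room temperature, remaining ATP was measured luminescently.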
The nature of test [17]: Validation screen for small molecules that induce DNA re-replication in SW480 colon adenocarcinoma cells (AID 504364). Note: 0% is about no effect. Put shortly:
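Read-out: total Hoechst intensity of nuclei by fluorescence scanning imager; hits raise the fraction of nuclei with elevated DNA content. Cells received compound for 48 hr at 37 C before a 40 min stain.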

Test [18] addresses Rap guanine nucleotide exchange factor 4 (Homo sapiens) (UniProt Q8WZA2). Kind of test: Confirmatory qHTS for antagonist of cAMP-regulated guanine nucleotide exchange factor 4 (EPAC2) (AID 1645885). Note: % is set by controls: 0 for no effect and ±100 for the full control effect; nearly all actives have a fitted effect of over 25% in size.
Test [19] deals with Zika virus NS2B-NS3 protease (unlinked complex). Kind of test: Primary screen GU Rhodamine qHTS for Zika virus inhibitors: Unlinked NS2B-NS3 protease assay (AID 1347159). Note: % is set by controls: 0 for no effect and ±100 for the full control effect; nearly all actives have a fitted effect of over 60% in size. The method, boiled down: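 In dose–response format, inhibition of unlinked protease (25 nM) was measured with 1.5 microM bis-peptide Rhodamine110 substrate. Aprotinin served as the intraplate control.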
In test [20] the target is Phospholipid hydroperoxide glutathione peroxidase GPX4 (Homo sapiens) (UniProt P36969). Kind of test: Primary qHTS Assay for Inhibitors of Recombinant Selenoprotein Glutathione Peroxidase 4 (GPX4) (AID 1845192). Note: series mostly up to about 50 µM; % is set by controls: 0 for no effect and ±100 for the full control effect; nearly all actives have a fitted effect of over 65% in size. Particulars: outcome: dose series up to 50 µM unless noted. The method, boiled down:
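qHTS, GR-coupled: GPX4 200 nM + cpd 30 min RT → GSH 1 mM, NADPH 0.5 mM, GR 100 nM → CHP 0.5 mM start; fluor 340/450 at t0 and t15 min; no-enzyme wells as control.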

Values without a mark were called inactive. Inconclusive results are not listed. Active and inactive are the calls of the source. Unless noted, calls come from the whole dose curve; as a rule, active = well fitted curve in the direction sought with a large enough effect; inconclusive = small, poorly fitted or top-dose-only effect, or another doubt; inactive = no such curve, though single readings can be large; an effect the other way counts as inactive or inconclusive.

Sequence of N-terminal Xaa-Pro-Lys N-methyltransferase 1 (Homo sapiens) (Q9BV86 whole entry, looked up): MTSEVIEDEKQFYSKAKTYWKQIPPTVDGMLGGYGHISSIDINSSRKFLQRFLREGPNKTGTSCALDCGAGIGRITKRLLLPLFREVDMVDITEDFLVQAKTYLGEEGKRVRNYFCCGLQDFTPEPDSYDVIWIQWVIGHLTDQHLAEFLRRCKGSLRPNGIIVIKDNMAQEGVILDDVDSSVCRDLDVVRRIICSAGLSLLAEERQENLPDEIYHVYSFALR
Sequence of Ferritin light chain (Equus caballus) (P02791 2-175 limits assumed): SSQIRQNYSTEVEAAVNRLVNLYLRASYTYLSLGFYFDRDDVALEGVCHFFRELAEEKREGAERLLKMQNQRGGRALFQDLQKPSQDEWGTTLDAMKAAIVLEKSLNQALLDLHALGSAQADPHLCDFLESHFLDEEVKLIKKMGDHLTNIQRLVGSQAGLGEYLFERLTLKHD
Sequence of ATP-dependent DNA helicase Q1 (Homo sapiens) (P46063 whole entry, looked up): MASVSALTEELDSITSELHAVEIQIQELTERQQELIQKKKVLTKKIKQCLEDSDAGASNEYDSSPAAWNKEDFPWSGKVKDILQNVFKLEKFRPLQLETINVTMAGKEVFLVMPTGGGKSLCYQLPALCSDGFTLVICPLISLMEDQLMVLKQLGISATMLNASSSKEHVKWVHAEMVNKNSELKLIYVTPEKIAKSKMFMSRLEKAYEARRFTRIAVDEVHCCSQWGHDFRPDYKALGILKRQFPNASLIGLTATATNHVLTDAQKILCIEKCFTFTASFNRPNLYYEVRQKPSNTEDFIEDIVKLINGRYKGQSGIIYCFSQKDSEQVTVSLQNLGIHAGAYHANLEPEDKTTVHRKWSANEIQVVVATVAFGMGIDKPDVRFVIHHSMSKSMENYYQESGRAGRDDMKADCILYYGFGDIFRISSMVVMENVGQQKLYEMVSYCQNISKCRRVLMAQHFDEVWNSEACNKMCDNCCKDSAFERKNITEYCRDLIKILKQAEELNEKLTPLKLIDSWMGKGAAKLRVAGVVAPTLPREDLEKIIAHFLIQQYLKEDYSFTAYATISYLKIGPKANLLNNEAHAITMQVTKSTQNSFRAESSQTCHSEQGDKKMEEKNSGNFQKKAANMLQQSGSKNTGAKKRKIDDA
Sequence of Thyrotropin receptor (Homo sapiens) (P16473 whole entry, looked up): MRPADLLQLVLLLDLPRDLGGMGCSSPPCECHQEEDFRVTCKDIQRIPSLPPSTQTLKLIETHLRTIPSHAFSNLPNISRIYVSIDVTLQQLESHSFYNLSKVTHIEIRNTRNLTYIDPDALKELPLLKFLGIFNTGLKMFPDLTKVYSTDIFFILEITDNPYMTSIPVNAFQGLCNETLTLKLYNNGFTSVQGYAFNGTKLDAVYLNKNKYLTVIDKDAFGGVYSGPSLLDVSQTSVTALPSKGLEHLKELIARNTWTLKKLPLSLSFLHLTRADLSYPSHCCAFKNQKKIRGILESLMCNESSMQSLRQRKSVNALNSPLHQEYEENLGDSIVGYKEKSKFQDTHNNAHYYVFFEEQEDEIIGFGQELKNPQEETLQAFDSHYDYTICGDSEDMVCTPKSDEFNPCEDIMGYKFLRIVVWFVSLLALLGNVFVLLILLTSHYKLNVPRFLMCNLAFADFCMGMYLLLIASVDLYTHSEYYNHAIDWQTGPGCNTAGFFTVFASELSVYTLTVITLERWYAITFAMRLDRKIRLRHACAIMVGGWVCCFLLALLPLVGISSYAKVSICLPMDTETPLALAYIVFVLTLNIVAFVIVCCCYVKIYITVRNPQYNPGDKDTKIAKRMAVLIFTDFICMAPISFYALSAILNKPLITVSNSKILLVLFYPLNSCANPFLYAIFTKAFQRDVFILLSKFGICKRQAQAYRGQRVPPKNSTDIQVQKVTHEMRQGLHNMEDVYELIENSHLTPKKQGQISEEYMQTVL
Sequence of Rap guanine nucleotide exchange factor 4 (Homo sapiens) (Q8WZA2 whole entry, looked up): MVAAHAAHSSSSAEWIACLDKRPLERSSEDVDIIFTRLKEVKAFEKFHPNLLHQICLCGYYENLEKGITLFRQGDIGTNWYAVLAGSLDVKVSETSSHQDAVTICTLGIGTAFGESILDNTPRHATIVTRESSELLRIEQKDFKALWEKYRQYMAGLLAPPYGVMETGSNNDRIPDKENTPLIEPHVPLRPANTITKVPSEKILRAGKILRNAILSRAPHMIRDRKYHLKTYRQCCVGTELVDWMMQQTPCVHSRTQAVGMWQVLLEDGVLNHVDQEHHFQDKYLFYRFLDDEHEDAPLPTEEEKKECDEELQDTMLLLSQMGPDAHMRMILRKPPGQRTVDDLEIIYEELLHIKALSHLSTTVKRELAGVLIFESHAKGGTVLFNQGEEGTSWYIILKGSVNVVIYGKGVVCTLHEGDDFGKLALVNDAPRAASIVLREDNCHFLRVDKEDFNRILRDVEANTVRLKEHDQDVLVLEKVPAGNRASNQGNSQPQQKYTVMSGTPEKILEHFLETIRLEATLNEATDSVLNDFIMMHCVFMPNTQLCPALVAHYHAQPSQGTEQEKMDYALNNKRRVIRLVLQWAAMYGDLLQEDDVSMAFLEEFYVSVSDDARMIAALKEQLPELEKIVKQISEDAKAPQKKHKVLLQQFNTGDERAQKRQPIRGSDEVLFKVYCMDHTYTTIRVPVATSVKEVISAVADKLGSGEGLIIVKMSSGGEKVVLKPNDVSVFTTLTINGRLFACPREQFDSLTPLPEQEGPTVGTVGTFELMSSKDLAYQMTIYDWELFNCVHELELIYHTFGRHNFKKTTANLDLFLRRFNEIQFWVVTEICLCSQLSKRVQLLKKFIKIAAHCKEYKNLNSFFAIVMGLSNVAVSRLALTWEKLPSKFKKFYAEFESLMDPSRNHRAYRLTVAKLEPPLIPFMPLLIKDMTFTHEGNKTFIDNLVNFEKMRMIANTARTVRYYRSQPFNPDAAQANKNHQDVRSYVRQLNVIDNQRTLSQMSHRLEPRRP
Sequence of Phospholipid hydroperoxide glutathione peroxidase GPX4 (Homo sapiens) (P36969 whole entry, looked up): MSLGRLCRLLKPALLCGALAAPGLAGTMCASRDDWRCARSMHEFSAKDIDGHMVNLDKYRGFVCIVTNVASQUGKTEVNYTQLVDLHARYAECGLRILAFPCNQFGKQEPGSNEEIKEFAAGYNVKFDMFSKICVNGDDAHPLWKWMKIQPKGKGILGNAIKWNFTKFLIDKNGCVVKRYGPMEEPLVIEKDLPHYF
Sequence of Thyrotropin-releasing hormone receptor (Homo sapiens) (P34981 whole entry, looked up): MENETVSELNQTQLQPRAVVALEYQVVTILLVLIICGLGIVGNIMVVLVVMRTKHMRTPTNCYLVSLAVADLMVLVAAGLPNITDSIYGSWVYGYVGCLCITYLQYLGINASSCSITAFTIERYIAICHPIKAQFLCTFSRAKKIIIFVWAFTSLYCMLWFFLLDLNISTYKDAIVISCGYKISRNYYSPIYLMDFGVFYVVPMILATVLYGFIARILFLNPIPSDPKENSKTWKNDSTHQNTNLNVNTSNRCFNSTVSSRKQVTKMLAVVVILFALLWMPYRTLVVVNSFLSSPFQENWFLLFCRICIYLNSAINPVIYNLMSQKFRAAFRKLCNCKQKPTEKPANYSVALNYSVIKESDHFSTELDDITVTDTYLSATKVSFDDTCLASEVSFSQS
Sequence of M-phase phosphoprotein 8 (Homo sapiens) (Q99549 whole entry, looked up): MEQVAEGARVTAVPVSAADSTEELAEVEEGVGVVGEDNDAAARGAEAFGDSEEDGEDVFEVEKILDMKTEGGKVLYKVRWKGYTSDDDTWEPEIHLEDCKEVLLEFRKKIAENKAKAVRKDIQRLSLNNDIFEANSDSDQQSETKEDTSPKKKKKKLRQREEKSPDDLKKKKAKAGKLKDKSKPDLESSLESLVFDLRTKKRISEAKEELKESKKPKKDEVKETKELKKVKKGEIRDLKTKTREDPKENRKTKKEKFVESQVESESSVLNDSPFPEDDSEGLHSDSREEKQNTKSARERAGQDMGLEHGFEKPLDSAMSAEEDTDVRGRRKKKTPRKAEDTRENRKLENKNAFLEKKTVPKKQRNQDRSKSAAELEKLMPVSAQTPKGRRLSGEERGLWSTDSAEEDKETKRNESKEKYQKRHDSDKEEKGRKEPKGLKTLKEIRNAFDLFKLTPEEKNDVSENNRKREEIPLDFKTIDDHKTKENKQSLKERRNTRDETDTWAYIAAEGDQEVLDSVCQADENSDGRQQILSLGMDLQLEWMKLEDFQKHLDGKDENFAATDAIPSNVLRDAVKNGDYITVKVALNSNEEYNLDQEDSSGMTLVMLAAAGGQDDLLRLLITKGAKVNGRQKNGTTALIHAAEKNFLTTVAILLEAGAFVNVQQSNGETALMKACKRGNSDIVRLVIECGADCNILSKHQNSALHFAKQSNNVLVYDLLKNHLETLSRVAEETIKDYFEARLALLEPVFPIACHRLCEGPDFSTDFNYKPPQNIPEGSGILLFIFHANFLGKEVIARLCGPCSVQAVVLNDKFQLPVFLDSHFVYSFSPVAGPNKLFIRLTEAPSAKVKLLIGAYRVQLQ
Sequence of Galactokinase (Homo sapiens) (P51570 whole entry, looked up): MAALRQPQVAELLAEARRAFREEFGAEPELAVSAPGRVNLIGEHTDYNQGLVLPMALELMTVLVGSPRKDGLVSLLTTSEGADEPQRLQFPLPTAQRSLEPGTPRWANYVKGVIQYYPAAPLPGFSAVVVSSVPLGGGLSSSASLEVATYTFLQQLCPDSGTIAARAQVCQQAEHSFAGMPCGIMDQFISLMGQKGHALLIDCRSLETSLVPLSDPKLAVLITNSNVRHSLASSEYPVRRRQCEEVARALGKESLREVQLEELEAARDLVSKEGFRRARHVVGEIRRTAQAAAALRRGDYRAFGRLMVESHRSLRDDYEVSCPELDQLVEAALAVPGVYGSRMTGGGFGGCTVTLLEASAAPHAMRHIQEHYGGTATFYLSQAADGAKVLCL
Sequence of DNA repair nuclease/redox regulator APEX1 (Homo sapiens) (P27695 whole entry, looked up): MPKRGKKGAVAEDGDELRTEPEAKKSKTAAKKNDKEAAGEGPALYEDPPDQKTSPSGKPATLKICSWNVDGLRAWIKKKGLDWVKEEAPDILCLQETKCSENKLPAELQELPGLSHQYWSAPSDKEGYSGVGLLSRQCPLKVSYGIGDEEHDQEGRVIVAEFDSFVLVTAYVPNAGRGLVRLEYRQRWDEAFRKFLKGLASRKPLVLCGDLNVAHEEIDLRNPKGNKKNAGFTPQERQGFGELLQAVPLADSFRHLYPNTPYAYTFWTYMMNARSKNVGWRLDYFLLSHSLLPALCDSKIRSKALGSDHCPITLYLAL

`N#C/C(=C\c1ccc(-c2ccc(Cl)c(C(=O)O)c2)o1)c1nc2ccccc2[nH]1`: the Potency entry in test [1] was “inactive”.

Regarding `O=C(Nc1cc(C(=O)Nc2ccc(S(=O)(=O)O)cc2S(=O)(=O)O)cc(C(=O)Nc2ccc(S(=O)(=O)O)cc2S(=O)(=O)O)c1)Nc1cc(C(=O)Nc2ccc(S(=O)(=O)O)cc2S(=O)(=O)O)cc(C(=O)Nc2ccc(S(=O)(=O)O)cc2S(=O)(=O)O)c1`, the outcome in test [2], in test [9], in [14], in test [16] and in [17] was inactive. Besides, the Potency in test [3] was 2.51 µM (active); in [4] it was 4.47 µM (active); in test [5], 6.31 µM (active); in test [13], 6.31 µM (active). For the same compound, the Potency entry in test [6], in [7], in test [8], in test [10], in test [11] and in test [12] was “inactive” each time. For the same compound, the activation in test [15] is 0.312%.

Regarding `O=C(Nc1ccccc1C(=O)OCc1cc(=O)n2c3c(sc2n1)CCCC3)c1ccc(F)cc1`, the activity change, negative = inhibition in test [18] was -5.61% [at 12.7 µM].

Turning to `C/C=C/C[C@@H](C)[C@@H](O)[C@H]1C(=O)N[C@@H](CC)C(=O)N(C)CC(=O)N(C)[C@@H](CC(C)C)C(=O)N[C@@H](C(C)C)C(=O)N(C)[C@@H](CC(C)C)C(=O)N[C@@H](C)C(=O)N[C@H](C)C(=O)N(C)[C@@H](CC(C)C)C(=O)N(C)[C@@H](CC(C)C)C(=O)N(C)[C@H](C(C)C)C(=O)N1C`, the Potency entry in [19] and in test [20] was “inactive” in each case.
